Compound activity from PubChem BioAssay.
Most compounds without a hit are left out; they make up all but 6.6% or so of the library.
TGFb SMAD3 inh: blocks TGF-b signaling. 410,000 compounds, 1.2% hits. Potency, µM (series often up to 46.1 µM), usual class: inhibitors. HepG2 CAGA-GFP TGF-b/SMAD3 reporter, GFP fluorescence, 18 h; TGF-beta stimulated, 500 pg/mL final; note: nearly all actives have a fitted effect of over 65% in size
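Per well, imaged GFP fluorescence of HEPG2 CAGA-GFP cells gives the signal; cells get compound, then TGF-beta (500 pg/mL final), 18 h at 37 degrees C; %Activity versus -TGF-beta and +DMSO controls.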
KB-V1 cytotox: kills drug-selected multidrug resistant KB-V1 cells; 400,000 compounds, 3.4% hits; KB-V1 MDR cells viability, CellTiter-Glo, 72 h; Potency, µM (highest dose often 46.1 µM), usual class: cytotoxic; note: nearly all actives have a fitted effect of over 60% in size
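Luminescent ATP read-out (CellTiter-Glo, 10 min) measures survival of drug-selected KB-V1 MDR cells after 72 h, 37 degrees C compound exposure. Medium: phenol-red-free DMEM, 10% FBS. Values from fitted concentration-response curves.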
HepG2 viability: counter-screen for TGF-b inhibitors: cytotoxicity in HepG2 cells | HepG2 CAGA-GFP viability, ATP luminescence, 18 h | Potency, µM (top dose mostly 46.1 µM), usual class: cytotoxic | 410,000 compounds, 0.76% hits
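CellTiter-Glo luminescence gave cytotoxicity after 18 hours at 37 degrees C. The cells were HepG2 CAGA-GFP in 1% FBS DMEM, stimulated with 500 pg/mL TGF-beta after compound addition. %Activity was normalised to no-cell wells (complete cell-killing) and DMSO (no toxicity), and curves were fitted and classified.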
HT1080 IDH1KD tx: toxicity to HT-1080 IDH1 knockdown cells (counter line) | HT-1080 IDH1 knockdown viability, ATP luminescence, 48 h | Potency, µM (highest dose often 46.1 µM), most hits filed as cytotoxic | 360,000 compounds, 2% hits | AID 686971
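Assay cells: HT-1080 with IDH1 knockdown, 750 per well, RPMI/5% FBS. Exposure: 48 h at 37 °C following 2 h pre-incubation. Read: CellTiter-Glo luminescence; fitted concentration-response, curve class assigned.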
KB-3-1 cytotox: kills parental KB-3-1 adenocarcinoma cells | KB-3-1 viability, CellTiter-Glo ATP luminescence, 72 h | Potency, µM (top dose mostly 46.1 µM), most hits filed as cytotoxic | 400,000 compounds, 1.4% hits; note: nearly all actives have a fitted effect of over 60% in size
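Parental KB-3-1 adenocarcinoma cells in phenol-red-free DMEM with 10% FBS were pin-treated with compounds at several concentrations, incubated 72 h at 37 °C, and viability read by CellTiter-Glo luminescence; concentration-effect curves were fitted after normalization.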
HT1080-NT tox: kills 2HG-producing HT-1080-NT fibrosarcoma cells | HT-1080-NT fibrosarcoma viability, CellTiter-Glo ATP luminescence, 48 h | Potency, µM (top dose mostly 46.1 µM), usual class: cytotoxic | 360,000 compounds, 1.6% hits;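 note: NT is the 2HG producing partner of a matched IDH1 knockdown line; nearly all actives have a fitted effect of over 55% in size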
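Luminescent CellTiter-Glo readout after 48 hours of compound exposure at 37 degrees C defined viability of HT-1080-NT cells. Activity was normalized to DMSO wells and cell-free media wells; concentration-response curves were fitted and assigned curve classes.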
A number is an active result; . = inactive; ? = inconclusive; / = no result shown; [ ] = dose if it differs, or a comment. Calls come from the whole dose curve; as a rule, active = well fitted curve in the direction sought with a large enough effect; inconclusive = small, poorly fitted or top-dose-only effect, or another doubt; inactive = no such curve, though single readings can be large; an effect the other way counts as inactive or inconclusive.

SMILES	TGFb SMAD3 inh	KB-V1 cytotox	HepG2 viability	HT1080 IDH1KD tx	KB-3-1 cytotox	HT1080-NT tox
O=C(NNc1ccccc1)c1sc2ccccc2c1Cl	/	/	/	?	/	.
Clc1ccc(-c2nc3ccc(Br)cn3c2Cc2cccc(Cl)c2)cc1	?	.	.	15µM	?	?
COc1ccccc1C(=O)Nc1ccnn1C1CCN(Cc2cn(C)c3ccccc23)CC1	11.2µM	.	.	?	.	?
Cc1ccc(C)c(C(=O)OCC(=O)Nc2cccc(S(=O)(=O)N3CCCCC3)c2)c1	?	?	.	?	15µM	?
Cc1cccc(Cn2ncc(Cl)c(Cl)c2=O)c1	?	21µM	.	7.1µM	?	13µM
CN(C)c1ccc(CNC(=O)c2cnc3sc(N4CCOCC4)nn3c2=O)cc1	.	/	.	/	/	/
CCc1ccc(NC(=O)CSc2nc(=O)n(Cc3ccncc3)c3c2CCC3)cc1	.	.	.	/	.	/
O=C1CC(c2ccccc2)Cc2nc3nc(C(F)(F)F)nn3cc21 (centres undefined)	.	.	.	.	.	.
COc1cc(OC)c(N(C)C(=O)c2cn(C3CCCC3)c(=O)c3c2c2ccccc2n3C)cc1Cl	?	.	.	/	.	/
CCCCN(CC(=O)NCc1ccc(Cl)cc1)S(=O)(=O)c1ccc2c(c1)OCCO2	.	12µM	.	.	.	.
C=CCC(CC=C)(CNC(=O)C(=O)Nc1ccc(C)cc1)c1ccccc1	.	/	.	/	/	/
COc1ccc(C2=NOC(C(=O)N3CCCc4ccccc43)C2)cc1 (centres undefined)	.	13µM	.	?	.	.
Cc1ccccc1-n1nc(CSc2nc3ccccc3[nH]2)c(-c2ccccc2)c1N	?	18.4µM	.	.	?	.
CC1Cc2cc(S(=O)(=O)NCCc3ccccc3)ccc2N1C(=O)C1CC1 (centres undefined)	.	.	.	.	.	.
COc1ccccc1/C=C/C=N/N1CCN(Cc2ccc(Cl)cc2)CC1	.	.	.	?	.	.
CCc1ccc(NC(=O)C2CCN(S(=O)(=O)c3cccc(-c4noc(C)n4)c3)CC2)cc1	.	.	.	/	.	/
CCCc1cnc2c(c1SCC(=O)N1CCC(C)CC1)c(=O)n(C)c(=O)n2C	.	.	.	/	.	/
CCOC(=O)c1c(NC(=O)CSc2cn(CCNC(=O)c3c(F)cccc3F)c3ccccc23)sc2c1CCC2	?	.	.	/	.	/
CC(C)N1C(=O)S/C(=C/c2ccc(Sc3nc4ccccc4[nH]3)o2)C1=O	20µM	23.1µM	.	?	?	.
O=C(CCl)N(CCCNC(=O)C(F)(F)F)c1ccc([N+](=O)[O-])cc1	?	.	15.8µM	7.31µM	.	20.6µM
O=C(/C=C/c1ccccc1)N1CCN(c2cccc(Cl)n2)CC1	.	18.4µM	.	.	.	.
COc1ccc(C2=NOC(C(=O)Nc3ccc(C(C)=O)cc3)C2)cc1OC (centres undefined)	.	14.6µM	.	.	.	.
CCC(NC(=O)c1ccccc1O)c1ccccc1 (centres undefined)	.	16.4µM	.	.	.	.
Cc1cc(O)c(C(C)C)cc1NC(=O)Nc1ccc([N+](=O)[O-])cc1	.	.	.	?	.	.
Cc1nnc(SCC(=O)N(C)CC(=O)Nc2ccccc2Cl)s1	.	.	.	.	.	.
SMILES	TGFb SMAD3 inh	KB-V1 cytotox	HepG2 viability	HT1080 IDH1KD tx	KB-3-1 cytotox	HT1080-NT tox
COc1ccc(C2/C=C\CN([S+](=O)([O-])c3ccc4ccccc4c3)C(C)C(=O)N2Cc2ccc(F)cc2)cc1 (centres undefined)	.	/	.	/	/	/
CCOC(=O)c1ccc2c(c1)nc(SCC(=O)c1cc3ccccc3o1)n2CC	.	18µM	.	.	.	.
Cc1ccc(-n2sc3cc(F)ccc3c2=O)c(C)c1	?	?	11.2µM	?	?	?
COc1ccc(OC)c2c1C(=O)c1ccccc1C2=O	.	.	.	.	.	.
CC1(CCc2ccccc2)NC(=O)N(CC(=O)Nc2ccc(OC(F)F)cc2)C1=O (centres undefined)	.	20.6µM	.	.	.	.
COc1ccc(NS(=O)(=O)c2ccc(Cl)c(NC(=O)c3ccccc3F)c2)cc1	?	/	.	.	/	.
Cc1cccc(CS(=O)(=O)c2nnc([C@H](Cc3ccccc3)NC(=O)OC(C)(C)C)o2)c1	?	?	.	2.82µM	?	5.01µM
Cc1ccc(C(=O)NCCc2ccccn2)cc1S(=O)(=O)N1CCOCC1	.	.	.	.	.	.
C/C=C(/C)C(=O)OC1c2c(ccc3ccc(=O)oc23)OC(C)(C)C1OC(C)=O (centres undefined)	.	.	.	.	.	.
C=CCc1cccc(/C=N/NC(=O)CCCNc2ccc(C)cc2)c1O	?	23µM	.	?	?	?
COc1ccc2nc3sc(C(=O)N4CCN(c5ccc(F)cc5)CC4)cc3cc2c1	.	.	.	/	.	/
Cc1ccc(-c2c[n+](CC(=O)Nc3nc(-c4ccc(F)cc4)cs3)c3n2CCC3)cc1	?	.	18µM	23µM	.	21µM
CCOC(=O)c1ccc(NC(=S)N2CCSC2c2ccc(OC)cc2)cc1 (centres undefined)	.	18.4µM	.	.	.	.
COc1ccc(CC(=O)OCC(=O)N(CC(C)C)c2c(N)n(Cc3ccccc3)c(=O)[nH]c2=O)cc1	?	?	.	.	.	.
O=C(Nc1ccn(Cc2c(F)c(F)cc(F)c2F)n1)c1ccc(COc2ccccc2Cl)cc1	.	.	.	?	.	?
NC1=NC[C@H](c2ccccc2)N1CCc1cc(C(F)(F)F)cc(C(F)(F)F)c1	11µM	?	.	?	?	?
CO/N=C/c1ccc(N2CCN(C(=O)c3ccc(F)cc3)CC2)c([N+](=O)[O-])c1	.	16.4µM	.	.	.	.
CCCS(=O)(=O)c1c(S(=O)(=O)CCC)c2c(C)cccn2c1C(N)=O	.	.	.	.	.	.
CCOc1ccc(C(=O)N2CCc3cc(OC)c(OC)cc3C2COc2ccc3c(C)cc(=O)oc3c2)cc1OCC (centres undefined)	.	.	.	/	.	/
O=C(COc1ccccc1C(=O)Nc1ccccc1)NC1CCCCC1	/	/	/	.	/	.
COc1ccc(-n2nnnc2/C=C/Nc2cc(C(F)(F)F)ccc2OC)cc1	?	.	.	.	.	.
O=S(=O)(Nc1ccc(-n2cccc2)cc1)c1ccc(Cl)c(Cl)c1	11µM	.	.	.	.	?
CCOC(=O)c1nn(-c2ccc(F)cc2)cc1O	.	.	.	.	.	?
COc1cccc2c1[C@@H]1CN(CCCCn3c(=O)[nH]c4c(sc5ncc(-c6ccccc6)nc54)c3=O)C[C@@H]1CO2	13µM	.	.	?	.	?
CCCn1c2ccccc2c2cnn(CC(=O)Nc3ccccc3OC)c(=O)c21	?	/	.	/	/	/
CN1CCc2c(sc3c2C(=O)NC(c2cn(Cc4ccccc4)c4ccccc24)N3)C1 (centres undefined)	1.26µM	14.6µM	.	.	9.2µM	.
CC1(C)COC(Cn2c3ccccc3c3ccccc32)O1 (centres undefined)	.	.	.	23µM	?	.
CCCCNC(=S)N/N=C/C1=CCC2CC1C2(C)C (centres undefined)	11µM	?	.	.	?	.
